Compound activity deposited in PubChem by National Center for Advancing Translational Sciences (NCATS).
NIH3T3 tox: cytotoxic compounds in NIH 3T3 cells; AID 1345082; NIH 3T3 viability, CellTiter-Glo ATP luminescence, 48-72 h; hit rate 4.3% among 94,000; Potency, µM (top dose mostly 96.7 µM), inactives show at the top dose activity change, negative = cytotoxicity, hits mostly inhibitors; also: nearly all actives have a fitted effect of over 55% in size
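Mouse fibroblast NIH 3T3 cells, 400 per well, received compound via pintool and were incubated for 48 or 72 hr prior to CellTiter-Glo ATP luminescence measurement.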
HEK cytotox: kills HEK 293 cells | hit rate 6.6% among 94,000 | AID 1345083 | Potency, µM (series often up to 115 µM), for the others: at the highest dose activity change, negative = cytotoxicity, hits mostly inhibitors | HEK 293 viability, ATP luminescence (CellTiter-Glo), 48-72 h; also: nearly all actives have a fitted effect of over 60% in size
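CellTiter-Glo luminescence (cellular ATP) was read after 48 or 72 hr of compound exposure at 37 degree Celsius. Cells were HEK 293 plated at 250 cells/well.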
hNpr1 antagonist: antagonists of human natriuretic peptide receptor Npr1. P16066. HEK293 hNpr1 GloSensor cGMP, ANP-stimulated luminescence. Potency, µM (series often up to 46.3 µM), for the others: at the highest dose activity change, negative = inhibition, usual class: inhibitors. hit rate 1.6% among 76,000; calls by dose curve; also: nearly all actives have a fitted effect of over 60% in size
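HEK293 cells stably expressing human Npr1 and cGMP GloSensor pGS-40F, loaded 2 h with 2% GloSensor reagent, given compound 30 min at room temperature. Luminescence read before and 20 min after 0.1 nM hNppA.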
Luciferase inh: inhibitors of firefly (Photinus pyralis) luciferase | AID 1347043 | Potency, µM (top dose mostly 115 µM), actives largely listed as inhibitors | purified P. pyralis luciferase, luminescence, biochemical | hit rate 2.5% among 76,000 | P08659; also: nearly all actives have a fitted effect of over 65% in size
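Luminescence read by CCD imaging after purified firefly luciferase (10nM final) was added to substrate buffer holding 10uM D-luciferin and 10uM ATP, pH 7.5, pre-dosed with compound.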
GPT2 inhibitor: inhibitors of human GPT2 alanine aminotransferase | hit rate 0.25% among 100,000 | AID 1671188 | Recombinant GPT2, coupled pyruvate oxidase/HRP Amplex Red fluorescence | Potency, µM (highest dose often 57.7 µM), without a hit: at the highest dose activity change, negative = inhibition, most hits filed as inhibitors | Q8TD30; also: nearly all actives have a fitted effect of over 60% in size
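Fluorescence of coupled pyruvate oxidase/HRP/Amplex Red system (50uM Amplex, 30 min, dark) reports pyruvate formed by GPT2. Enzyme reaction: 10ng/uL GPT2, 2mM L-alanine, 250uM a-KG, 30 min room temperature, pH 7.5; 50uM AOA control.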
An asterisk follows results filed as active; ! = not active in a repeat; [ ] = dose if it differs, or a comment. This is a sample that favours compounds with a hit; in the whole collection about 10% have one here. Unless noted, calls follow the shape of the dose curve; as a rule, active = well fitted curve in the direction sought with a large enough effect; inconclusive = small, poorly fitted or top-dose-only effect, or another doubt; inactive = no such curve, though single readings can be large; an effect the other way counts as inactive or inconclusive. % is scaled to controls: 0 for no effect and ±100 for the full control effect; potency is read from the fitted curve at half-maximal effect.

For CC1=C[C@@H](CN2CCN(CCO)CC2)[C@H](C(C)C)C[C@H]1Cc1nnc(-c2ccccc2F)o1 the results were NIH3T3 tox inconclusive, HEK cytotox inconclusive, hNpr1 antagonist 1%, Luciferase inh inactive and GPT2 inhibitor -4%.
O=C(NCc1cccnc1)[C@@H]1C[C@@H](O)CN1C1CCN(C(=O)c2ccsc2)CC1 was read as NIH3T3 tox -2%, HEK cytotox inactive, hNpr1 antagonist -14%, Luciferase inh inactive and GPT2 inhibitor 4%.
`C[C@@H]1CC[C@@]2(OC1)O[C@H]1C[C@H]3[C@@H]4CC[C@H]5C[C@@H](O)CC[C@]5(C)[C@H]4CC(=O)[C@]3(C)[C@H]1[C@@H]2C` gave GPT2 inhibitor 2.2µM*.
O=C(Nc1ccc(Br)c(F)c1)c1cnc(-c2ccccc2)nc1-c1ccncc1 was read as NIH3T3 tox 25µM*, HEK cytotox 32µM*, hNpr1 antagonist inconclusive, Luciferase inh inactive and GPT2 inhibitor -16%.
For O=C(c1ccoc1)N1CCC(c2noc(-c3ccncc3)n2)C1 (stereo not given) the results were NIH3T3 tox -4%, HEK cytotox -1%, hNpr1 antagonist -4%, Luciferase inh inactive and GPT2 inhibitor inactive.
Screening CCCN1CCCC12Cc1ccccc1CN(C(=O)C(C)C)C2 (stereo not given) returned NIH3T3 tox inconclusive, HEK cytotox 89µM* and GPT2 inhibitor 4%.
For Cc1ccccc1S(=O)(=O)N1CCCC(Cc2noc(-c3ccncc3)n2)C1 (stereo not given) the results were NIH3T3 tox inconclusive, HEK cytotox inconclusive, hNpr1 antagonist inconclusive, Luciferase inh inactive and GPT2 inhibitor -1%.
Screening COc1ccc(OCc2nc(C)c(CCO)c(=O)n2CC(=O)Nc2ccc(C)cc2C)cc1 returned NIH3T3 tox inconclusive, HEK cytotox inconclusive, hNpr1 antagonist -3%, Luciferase inh inactive and GPT2 inhibitor -7%.
Screening Cc1nn(-c2ccccc2)c2c1C(C)N(C1CCN(C(=O)c3cccc(C(F)(F)F)c3)CC1)C2=O (stereo not given) returned NIH3T3 tox inconclusive and HEK cytotox 45µM*.
`COc1ccc(CNC(=O)C2CCCN2c2nccc(Nc3ccc(C)cc3)n2)cc1` (stereo not given) gave NIH3T3 tox inconclusive, HEK cytotox inconclusive and GPT2 inhibitor inactive.
For c1cc2c(cc1-c1noc(-c3nc(-c4ccc5c(c4)OCO5)no3)n1)OCO2 the results were NIH3T3 tox inactive, HEK cytotox 13%, hNpr1 antagonist -9%, Luciferase inh inactive and GPT2 inhibitor inactive.
For O=C1NC(=NC2CCCCC2)C2(CCN(Cc3cccnc3)CC2)N1c1cc(F)cc(F)c1 the results were NIH3T3 tox 28µM*, HEK cytotox inactive and GPT2 inhibitor -8%.
`O=C(NCc1c[nH]c2ncccc12)c1cccnc1` gave NIH3T3 tox -21%[138 µM], HEK cytotox -8%[172 µM], hNpr1 antagonist 1%[70.6 µM], Luciferase inh inactive and GPT2 inhibitor -18%[88.5 µM].
`O=C(NCCc1ccc(Cl)cc1)c1ccc2nnc(-c3cc(C(F)(F)F)cc(C(F)(F)F)c3)n2c1` gave NIH3T3 tox 25µM*, HEK cytotox 20µM* and GPT2 inhibitor inactive.
O=C(NC1CCCC1)C1CCCN1Cc1ccc(-c2cncnc2)cc1 (stereo not given) was read as NIH3T3 tox inconclusive, HEK cytotox inconclusive and GPT2 inhibitor -3%[88.5 µM].
`COc1ccccc1C(=O)N1CCCC(C(=O)N2CCCC2c2nc3ccncc3[nH]2)C1` (stereo not given) gave NIH3T3 tox -8%, HEK cytotox inactive and GPT2 inhibitor inactive.
For COc1ccc(NC(=O)N2CCCC(Cn3c(C4CC4)nc4cccnc43)C2)cc1Cl (stereo not given) the results were NIH3T3 tox inconclusive, HEK cytotox 71µM*, hNpr1 antagonist -10%, Luciferase inh inactive and GPT2 inhibitor -18%.
For FC(F)(F)c1ccc2nc([C@H]3CCN(Cc4ccccn4)C3)[nH]c2c1 the results were NIH3T3 tox inconclusive, HEK cytotox 45µM*, hNpr1 antagonist 0%[70.6 µM], Luciferase inh inconclusive and GPT2 inhibitor -9%[88.5 µM].
Screening Cc1ccc(OCC(=O)N2CCCN(S(C)(=O)=O)c3ccccc32)cc1 returned NIH3T3 tox 22µM*, HEK cytotox -26%, hNpr1 antagonist 2%, Luciferase inh inactive and GPT2 inhibitor inactive.
For O=C(Nc1ccccc1)c1nc2c(o1)CCN(Cc1cccs1)CC2 the results were NIH3T3 tox inconclusive, HEK cytotox inconclusive, hNpr1 antagonist 7.9µM*, Luciferase inh inconclusive and GPT2 inhibitor 5%[88.5 µM].
Screening CCn1ccc(C(=O)N2CCCCC2c2noc(COCCOC)n2)n1 (stereo not given) returned NIH3T3 tox -12%, HEK cytotox 1% and GPT2 inhibitor inactive.
O=C(NC[C@H]1O[C@H](Cc2cc(-c3ccc(F)cc3)on2)CC[C@@H]1O)NC1CCCCC1 was read as NIH3T3 tox 89µM*, HEK cytotox inconclusive, hNpr1 antagonist 10µM*, Luciferase inh 71µM* and GPT2 inhibitor 0%[88.5 µM].
`CCC1Oc2ccc(NC(=O)C3CCCC3)cc2CN(Cc2ccccc2Cl)C1=O` (stereo not given) gave NIH3T3 tox inconclusive, HEK cytotox 79µM*, hNpr1 antagonist -5%, Luciferase inh inactive and GPT2 inhibitor -16%.
`COc1ccc(-c2cc(N3CCCC(NC(=O)c4cccc(N(C)C)c4)C3)n[nH]2)cc1` (stereo not given) gave NIH3T3 tox inconclusive, HEK cytotox inconclusive, hNpr1 antagonist -17%, Luciferase inh 16µM* and GPT2 inhibitor inconclusive.
For NC(=O)c1cccc2[nH]c([C@H]3CCN(Cc4cccc(Cl)c4)C3)nc12 the results were NIH3T3 tox inconclusive, HEK cytotox 56µM*, hNpr1 antagonist inconclusive, Luciferase inh inactive and GPT2 inhibitor inactive.
Screening CC(C)(C)OC(=O)N1CC(Nc2ccc(O)cc2)C1 returned NIH3T3 tox 28µM*!, HEK cytotox 45µM* and GPT2 inhibitor -5%[88.5 µM].
O=[S+]1([O-])NCC2(CCN(Cc3cccc4ccccc34)CC2)Nc2ccccc21 was read as NIH3T3 tox inconclusive, HEK cytotox inconclusive, hNpr1 antagonist 12%, Luciferase inh inactive and GPT2 inhibitor inactive.
